In all, about 48,000 compounds went through this assay and about 13,000 (27%) showed an effect of 50% or more. The list shows a part of the results.
Test system: Wolbachia pipientis
Test: Anti-Wolbachia Cell-Based Screen
Assay type: functional
Set-up: scale not given: in the data most compounds retested in dose-response had high values
Details: 5 µM

| SMILES | Percent Effect [%] |
| --- | --- |
| CSCCC(CO)NC(=O)c1ccc2[nH]/c(=N\S(C)(=O)=O)sc2c1 (configuration not stated) | 102 |
| COCC(=O)N1CCC2(CCc3ccc(F)cc32)CC1.Cl | -16.21 |
| N#Cc1ccc(N2CCC(c3nccn3Cc3cscn3)CC2)nc1 | 4.95 |
| CCOC1CCN(C(=O)c2ccc(-n3ncc(C#N)c3N)cc2)CC1 | -10.17 |
| N#Cc1cccc(NC2CC(=O)N(Cc3cccc(F)c3)C2)n1 (configuration not stated) | 7.096 |
| COc1ccc(Cl)cc1-n1cnc(CCNC(C)=O)c1 | -30.19 |
| CC1CCCN(c2ncc(C(=O)NCc3ccc(F)c(Cl)c3)c(N)n2)C1 (configuration not stated) | 73.04 |
| Cc1cccc(C(C)(C)CNC(=O)CCSc2nnnn2C)c1 | -0.1425 |
| CCC(N)C(=O)N1CCC(OCc2ccc(Cl)c(Cl)c2)CC1.Cl (configuration not stated) | 104.6 |
| CN(C)CCn1c(=O)oc2ccc(NC(=O)CC(C)(C)C)cc21 | 14.89 |
| CCN(CC)CC1CN(Cc2ccco2)Cc2nccn2C1 (configuration not stated) | 84.77 |
| CC(C)N1CCC(c2nccnc2Nc2ncccn2)CC1 | 97.4 |
| NC(=O)CCn1cc(CNCCCc2ccncc2)c2ccccc21 | -11.7 |
| Cc1ccc(N2CCC3(CC2)CCN(C2CCOCC2)CC3)nn1.O=C(O)C(F)(F)F | -17.16 |
| COc1ccc(NC(=O)Cn2nc(C)c(C)cc2=O)cc1OC | -16.79 |
| CO[C@H]1CN(Cc2nc3ccccc3n2C)C[C@@]12CCCO2 | 116 |
| COCC1c2nnn(CC3CC3)c2CCN1C(=O)c1cccc(F)c1 (configuration not stated) | -7.214 |
| Cc1nc(COc2ccc(S(=O)(=O)N(C)C)cc2)sc1C | 104.7 |
| O=C1CC2(CCN(C(=O)Cc3cc4c(cc3Cl)OCCO4)C2)C(=O)N1 (configuration not stated) | -1.867 |
| CCCOC1CCCN(c2ncnc3c2CCN(C(=O)C2CC2)C3)C1 (configuration not stated) | 1.517 |
| CC(NC(C)(C)CN)c1ccccc1 (configuration not stated) | -0.2011 |
| CCN(Cc1ccncc1)C(=O)C1COc2c(cccc2OC)C1 (configuration not stated) | -5.298 |
| c1cc(CNCC2CNc3ccnn3C2)cc(N2CCCCC2)n1 (configuration not stated) | 12.93 |
| Cc1occc1C(=O)N1CCC(C(O)c2ccc(F)cc2)CC1 (configuration not stated) | -2.674 |
| Cn1ncc(N2CCN(Cc3ccc(S(C)(=O)=O)cc3)CC2)cc1=O | -9.751 |

| SMILES | Percent Effect [%] |
| --- | --- |
| O=C(C1CCS(=O)(=O)CC1)N1CCC(c2ccc(F)cc2)C1 (configuration not stated) | -11.81 |
| Cc1nc(N2CCCCC2)ncc1C(=O)N1CC(C)(C)[C@@](C)(O)C1 | 13.78 |
| CC(C)CNC(=O)CN(C)S(C)(=O)=O | 111.5 |
| Cc1ccc(N2CCCC(NCc3cscn3)C2)nn1 (configuration not stated) | -5.01 |
| OCc1cn([C@@H]2c3ccccc3C3(CCNCC3)[C@H]2O)nn1 | -1.268 |
| CNC(=O)c1cccc(NCCOc2ccc(CC#N)cc2)c1C | 12.16 |
| COc1ccc(C(=O)C2CCCN(c3cnccn3)C2)c(C)c1 (configuration not stated) | -36.51 |
| CCN(CC)Cc1cc(=O)n2c(n1)CN(S(=O)(=O)C1CC1)CCC2.O=C(O)C(F)(F)F | 115.6 |
| Cc1ccc(CN2CCc3[nH]nc(C(=O)N(C)C)c3C2)o1.O=C(O)C(F)(F)F | 3.694 |
| CN(Cc1ccccn1)C(=O)CNC(=O)N1CCc2ccccc2C1 | 97.17 |
| CCC(Nc1nc(C2CCCC2)nc2c1cnn2C)c1ccncc1 (configuration not stated) | 11.81 |
| O=C(CC(F)(F)F)N1C[C@H]2CC[C@@H]1CN(Cc1ccccc1)C2 | -26.8 |
| CCc1cnc(NCCSc2cnn[nH]2)nc1 | 4.76 |
| CC(C)(C)C(NC(=O)CCCS(C)(=O)=O)c1ccc(F)cc1F (configuration not stated) | 6.458 |
| Cc1cc(NC(=O)CCN2CCCCC2Cn2cccn2)no1 (configuration not stated) | 107.3 |
| CN(CCc1nc2ccccc2c(=O)[nH]1)CCC(F)(F)F | -6.377 |
| Cc1cnc(CNC(=O)[C@@]23CCO[C@@H]2CCN(c2ncccn2)C3)cn1 | 105.8 |
| COCCN1CCC(C)(c2cc(O)[nH]n2)CC1 | 107.8 |
| CCCn1ncc(C(=O)N(CCOC)Cc2c(C)nn(CC)c2C)c1C | -10.36 |
| Cc1nc(C)n(CC2CCCN2CC(=O)Nc2cc(C)on2)n1 (configuration not stated) | 98.7 |
| CCc1noc(CN(C)CCC(=O)Nc2ccc(Cl)cc2)n1 | -6.397 |
| CCCn1c(C)c(CC(=O)NC)c2c1CC(C)(C)CC2=O | -16.12 |
| COCC1CN(Cc2ccc(F)cc2)Cc2nnn(CC3CC3)c21.O=C(O)C(F)(F)F (configuration not stated) | -1.939 |
| NS(=O)(=O)c1cnc(NCC2(c3ccccc3)CCC2)s1 | -8.019 |
| Cc1ccc(CN2CCCC3(CCCCN3S(C)(=O)=O)C2)s1.O=C(O)C(F)(F)F (configuration not stated) | -28.3 |

| SMILES | Percent Effect [%] |
| --- | --- |
| CSC(C)(C)CNC(=O)NCc1cccc(-n2cncn2)c1 | 2.602 |
| Cn1cnc(NC(=O)C2CC(=O)N(c3cccc(F)c3)C2)n1 (configuration not stated) | 77.24 |
| CO[C@@H]1CCN(C(=O)Cc2ccsc2)[C@H]1Cc1cccnc1.O=C(O)C(F)(F)F | 94.83 |
| COCCN1CCC(CN(CC2CCCO2)C(=O)Cc2cccs2)CC1 (configuration not stated) | 153.6 |
| c1cc(-c2nnc([C@H]3CCNC3)o2)ccn1 | -9.06 |
| Cn1ccnc1COc1ccc(CSc2nnnn2C2CC2)cc1 | -14.27 |
| CC(c1nc(C2CC2)no1)N(C)Cc1ccc(Cl)cc1 (configuration not stated) | -4.386 |
| CN1CCCN(c2nc3c(cnn3C(C)(C)C)c(=O)[nH]2)CC1 | -5.062 |
| CCc1nc(CNC(C)c2cccc(N3CCCC3=O)c2)cs1.Cl (configuration not stated) | 4.92 |
| CCN1CC(C(=O)N2CCC(Oc3ccccc3Cl)CC2)CC1=O (configuration not stated) | 19.99 |
| O=C1NCCCCC1NC(=O)C1(c2ccc3c(c2)OCCO3)CCCC1 (configuration not stated) | -1.756 |
| Cc1cnn(CC2CCCN2C(=O)Cc2ccc3c(c2)CCO3)c1 (configuration not stated) | 96.14 |
| Cc1ccc(CN2CC[C@@H]3[C@@H](CO[C@H]3CN3CCN(C)CC3)C2)cc1.O=C(O)C(F)(F)F.O=C(O)C(F)(F)F.O=C(O)C(F)(F)F | 118.8 |
| c1cnnc(NCC2CN(CC3CCOCC3)CCO2)c1 (configuration not stated) | 103 |
| CNC(=O)c1cccc(Nc2cnn(C)c2)c1 | -6.81 |
| Cn1ccnc1C(=O)N1CCCC1c1ccc(C(=O)N2CCOCC2)s1 (configuration not stated) | -4.877 |
| CCOc1ccnc(N2CCCN(c3nc(C4CC4)ns3)CC2)n1 | -0.1352 |
| CC(=O)NC(C)CC(=O)NCc1cccnc1Oc1ccccc1C (configuration not stated) | -2.321 |
| Cc1cc(C)c(C(=O)N2CCC3(CCCN(CC(C)(C)C)C3)C2)[nH]1 (configuration not stated) | -1 |
| O=C(O)C(F)(F)F.c1c2c(nn1CC1CC1)C(CNC1CCOCC1)OCC2 (configuration not stated) | 5.412 |
| CC(C)c1cc2c(O)nc(CSCC(=O)O)nc2s1 | 30.38 |
| CN(C)C1COC2(CCN(Cc3nccs3)CC2)C1.O=C(O)C(F)(F)F.O=C(O)C(F)(F)F (configuration not stated) | 52.92 |
| CC1=Nc2c(c(=O)[nH]n2C(C)C)C(c2cccs2)S1 (configuration not stated) | -8.42 |
| O=C1N(Cc2cccc(F)c2F)CCCC1(O)CNCc1ccccn1 (configuration not stated) | -29.29 |
| Cc1cc(CN2CCN(CC3CC3)[C@@H]3CS(=O)(=O)C[C@@H]32)ccc1F | 0.5835 |

| SMILES | Percent Effect [%] |
| --- | --- |
| CC(C)CC(=O)NCCn1nc(C2CCNC2)c2cccnc21.Cl (configuration not stated) | 97.32 |
| CNS(=O)(=O)c1cc(C(=O)NC2COc3ccccc32)cc(C)c1C (configuration not stated) | 105.8 |
| CCCN(CCC)S(=O)(=O)NCCc1cc(C)ccc1OC | -23 |
| O=C(O)C1(Oc2ccccc2)CCN(c2ccncc2)CC1 | -10.06 |
| CSc1cccc(CN(C)C(=O)CN2CCN(c3ncccn3)CC2)c1 | -6.038 |
| Cc1cc(N(C)C)nc(C2(C)CCCNC2)n1 (configuration not stated) | 102.5 |
| COCCN1CCCC(CN(C)c2nc3c(s2)c(C)nn3C)C1 (configuration not stated) | -14.47 |
| Cc1ccc(NC(=O)N2CCCC(O)(CO)CC2)cc1Cl (configuration not stated) | -14.19 |
| COc1ccccc1Oc1ncccc1CNC(=O)C(C)N1CCCC1 (configuration not stated) | -2.64 |
| CCOC(=O)c1coc(N2CCN(Cc3cccc(OC)c3)C(=O)C2)n1 | -20.43 |
| CCc1nccn1C1CCCN(C(=O)c2ccc3c(c2)OCCO3)C1 (configuration not stated) | 89.9 |
| CC(C)c1cc(NCc2csc(C(C)C)n2)nc(N)n1 | -18.23 |
| Cn1ccnc1CN1CCN(c2ccc(C#N)cc2F)CC1 | 2.933 |
| Cc1nccc(CNC(=O)NCCOc2ccc(F)c(F)c2)n1 | -14.18 |
| CC(O)CN1CCN(C(=O)c2ccc(Cn3cccc3)cc2)CC1 (configuration not stated) | 3.366 |
| CCC(CC)C(CNC(=O)Nc1ccc(C)cc1)N1CCOCC1 (configuration not stated) | 4.516 |
| C=C(C)COc1ccccc1CN1CCC(NC(C)=O)CC1 | 100.9 |
| CN(C)C(=O)Cc1ccc(NCc2nccn2C)cc1 | -22.63 |
| COc1ccccc1N1CCN(C(=O)CCn2ccnc2C)CC1(C)C | 3.273 |
| CC1(CCNC(=O)NCc2ccsc2)OCCO1 | -10.92 |
| CCc1ccc(CNC(=O)CCNc2ncccn2)s1 | 5.252 |
| CCc1cc(N[C@@H](CC(C)C)C(N)=O)n2nc(C)c(C)c2n1 | 1.157 |

— ChEMBL document CHEMBL3988442, “University of Dundee, Small-Polar-MMV Screening Library” (2021)
